Hits are enriched below; roughly 3.9% of the tested compounds scored in any of these assays.
BoNT F protease = inhibitors of Botulinum neurotoxin F light chain protease; AID 588497; inhibition, % at 10 µM; Multiplex microsphere protease cleavage assay, flow cytometry; 0.22% of 360,000 active; in the data active = inhibition above about 35%, passing the limit was not always enough; inconclusive = no clear call, values can overlap the other calls; also: plate controls were buffer without enzyme for full effect and enzyme alone for no effect
Autofluor counter = counter-screen for toxin protease inhibitors: compound fluorescence | compound autofluorescence counterscreen, microsphere flow cytometry; hits give high values | fluorescence intensity (concentration not given with the values) | 3.1% of 360,000 active | AID 624483; in the data active = fluorescence intensity above about 16000; inconclusive = no clear call, values can overlap the other calls
BoNT-A LC inh2 = blocks Botulinum neurotoxin A light chain protease; inhibition, % at 10 µM; 0.17% of 360,000 active; multiplex microsphere protease substrate cleavage, flow cytometry; also: plate controls were buffer without enzyme for full effect and enzyme alone for no effect
CCHF vOTU inh = blocks the CCHF virus ovarian tumor domain protease | CCHFV vOTU protease, Pep-AMC fluorescence | inhibition, % at 11.5 µM | 0.55% of 370,000 active | AID 651958; in the data active = inhibition above about 30%; also: 0% = vehicle wells with enzyme and 100% = no enzyme wells
3CLpro inhibitor = SARS-CoV 3CLpro protease inhibition; P0C6X7; recombinant SARS-CoV 3CLpro, quenched FRET peptide cleavage; inhibition, % at 6 µM; 0.14% of 290,000 active; AID 1706; in the data active = inhibition above about 12%
Anthrax LF prot = blocks Bacillus anthracis lethal factor protease | P15917 | multiplex microsphere protease cleavage assay, LF | inhibition, % at 10 µM | 0.12% of 360,000 active; also: plate controls were buffer without enzyme for full effect and enzyme alone for no effect
* hit, by the source's call; u = inconclusive; x = not tested or not shown. Rule as the data show it, unless noted: active = inhibition above about 30%; inconclusive = no clear call, values can overlap the other calls; inactive = below that.

SMILES	BoNT F protease	Autofluor counter	BoNT-A LC inh2	CCHF vOTU inh	3CLpro inhibitor	Anthrax LF prot
O=C(NCCN1C(=O)C2C3C=CC(C3)C2C1=O)c1cc(F)cc(F)c1 (centres undefined)	x	x	x	-4	x	x
Cc1ccc(-c2c(NC(=O)c3ccccc3)nc3ncccn23)cc1	x	x	x	-10	x	x
CCC(O)(CC)C(=O)NN(C(=O)CCl)c1ccccc1	0	1893	0	-8	-2	-1
CC(CCC(C)OC(=O)c1ccccc1C(=O)O)OC(=O)c1ccccc1C(=O)O (centres undefined)	15	3882	-3	-10	-4	4
Cc1ccc(S(=O)(=O)N2[C@@H](c3ccc(C#N)cc3)C(C(=O)O)=C[C@H]2CC2CCCC2)cc1	-7	4294	0	15	x	-1
Cc1cc(C)c(C(=O)/C=C/c2ccc(C(C)C)cc2)c(=O)[nH]1	5	17863*	5	3	1	-1
CCOc1nc(-c2ccc(OC)cc2)ccc1-c1noc(C)n1	-4	21728*	u	-23	-7	-2
c1ccc(Sc2nc(N3CCCCC3)nc(N3CCCCC3)n2)nc1	4	19461*	u	13	2	-7
Cc1cccc(NC(=O)NN(C(=O)c2ccccc2Cl)C(C)(C)C)c1	x	x	x	-6	x	x
O=C(CSc1nc2cc(Cl)ccc2o1)NCCc1ccccc1	-4	19890*	-1	-8	2	0
COc1ccc(C)cc1NC(=O)CSc1nnc(-c2n[nH]c3c2CCC3)n1N	x	x	x	2	x	x
Cn1c(SCc2nc3ccccc3[nH]2)nnc1-c1cccs1	0	23403*	u	-13	-3	-1
COC(=O)CN(c1ccc(F)cc1)S(=O)(=O)c1ccccc1	-16	3653	-2	9	-1	-8
CN(C1CCCCC1)S(=O)(=O)Cc1ccccc1	2	22622*	3	-11	0	3
CSc1ccccc1NC(=O)c1ccco1	0	22329*	0	-2	5	0
O=C(NCc1ccco1)c1nn(-c2ccccc2)c(=O)c2ccccc12	0	21403*	1	8	0	-1
COCCOC(=O)c1c(C)n(C)c2ccc(OC(=O)c3ccco3)cc12	2	22026*	u	-19	3	-4
Cc1ccc(CC(=O)Nc2ccc(Cl)cn2)cc1	0	3729	-1	3	8	-2
Cc1cc(OC(=O)CCCNC(=O)OC(C)(C)C)c2c3c(c(=O)oc2c1)CCC3	-1	9254	0	-9	4	-2
O=C(Nc1ncc2c(n1)-c1ccccc1OC2)c1ccc(Cl)cc1Cl	1	16392*	1	-8	3	-1
Cc1ccc(-c2nnc3c4ccccc4c(C)nn23)cc1S(=O)(=O)N1CCN(C)CC1	2	20956*	u	8	-2	-6
COc1cc(CNCCCN2CCOCC2)cc(Br)c1OCC(=O)N1CCCCC1	13	18727*	10	8	4	3
Cc1ccccc1-n1sc2cc(F)ccc2c1=O	-8	4686	89*	-12	1	0
CC(C)(C)c1cc(C(=O)NCc2ccco2)ccn1	-5	24501*	-2	13	-5	-1
O=C(CSc1nnc2scc(-c3ccccc3)n12)NCC1CCCO1 (centres undefined)	-4	21160*	-2	-7	-6	1
SMILES	BoNT F protease	Autofluor counter	BoNT-A LC inh2	CCHF vOTU inh	3CLpro inhibitor	Anthrax LF prot
CC(C)C(NS(=O)(=O)c1c(Cl)cccc1Cl)C(=O)OCC(=O)c1c[nH]c2ccccc12 (centres undefined)	-16	4613	58*	10	3	15
CCOc1ccc(OCC)c(NC(=O)CSc2nc3c(c(=O)n(C)c(=O)n3C)n2C(C)C)c1	1	8054	2	12	2	-6
CCN(CC)S(=O)(=O)c1ccc(C(=O)OCCN2C(=O)c3cccc4c(N5CCOCC5)ccc(c34)C2=O)cc1	20	7204	35*	-19	-4	28
CC(NC(=O)c1ccc(Br)o1)c1ccccc1 (centres undefined)	0	3244	0	4	3	2
Cc1cccc(NC(=S)NN2CCN(C)CC2)c1C	-5	2438	0	5	0	0
Cc1nc2ccc(S(=O)(=O)Nc3ccccc3C)cc2s1	-8	17531*	-5	x	-2	-4
COC(=O)[C@]12C[C@H](CC(=O)NCCC(C)C)C(=O)N(Cc3ccccc3)C1=C[C@H](C(C)(C)C)O[C@@H]2C	x	x	x	26	x	x
CCCOc1ccc(-c2nc(=S)[nH][nH]2)cc1	-1	22693*	u	13	6	-3
O=C(CSc1ccccc1)NC1CCCCN(Cc2cccc(Cl)c2)C1=O (centres undefined)	x	x	x	3	x	x
CN(Cc1nc(-c2ccccc2)no1)C(=O)c1ccc2c(c1)OCO2	-1	4649	2	-10	x	-1
O=C(NCCc1ccncc1)c1ccccc1F	4	21712*	3	-3	-7	1
Cc1nn(CC(=O)Nc2ccccc2)c(=O)c2ccccc12	x	x	x	-1	2	x
Cc1ccc(S(=O)(=O)N(C)[C@H]2C[C@H]3c4cc(-c5ccc6c(c5)OCO6)ccc4CCN3C[C@H]2[C@H](C)O)cc1	x	x	x	9	x	x
Brc1ccccc1OCCCn1cnc2ccccc21	3	19986*	1	-5	6	-1
COc1ccc(N2CCN(Cc3cc4c(cc3O)CCC4)CC2)cc1	-5	22399*	-4	10	6	0
CCOC(=O)[C@]12CCCC=C1N(CCCOC)C(=O)[C@@H]2CC(=O)N1CCN(C(=O)c2ccco2)CC1	x	x	x	1	x	x
CC(C)CNC(=O)OCc1cn(Cc2cc(F)ccc2F)nn1	x	x	x	-7	x	x
Cc1cc(C(=O)N2CCN(Cc3ccc4c(c3)OCO4)CC2)cs1	-6	25075*	-5	-4	-9	-2
O=c1/c(=C/c2ccco2)sc2n1CN(c1ccccc1)CN=2	-11	2362	0	15	-5	-1
COc1ccc(C)cc1S(=O)(=O)NC1CCCC1	-2	3104	0	-10	1	-5
Cc1cccc(OC(C)c2ccnc3nc(/N=C/N(C)C)nn23)c1 (centres undefined)	-4	21315*	-3	-21	1	0
FC(F)(F)c1cc(C(F)(F)F)c2ccc(N3CCOCC3)nc2n1	-39	4107	-2	-12	0	7
Nc1cc(N2CCCCC2)c([N+](=O)[O-])cc1Cl	-4	10319	1	-5	-3	0
CC(NC(=O)c1cc(-c2cccs2)on1)c1ccccc1 (centres undefined)	-2	16362*	u	-1	4	-12
CCOc1cccc(N2C(=O)CC(N3CCN(c4ccc(S(=O)(=O)CC)cc4)CC3)C2=O)c1 (centres undefined)	3	22715*	2	-20	-4	-6
C=CCn1c(COc2ccccc2F)nnc1SCC(=O)NC(=O)NCc1ccco1	-7	6117	-1	-16	0	-2
C[C@H]1[C@@H](C(=O)N2CCCC2)CC(=O)/C(=N/OCc2ccccc2)C[C@@H]1c1ccccc1	x	x	x	2	x	x
